# According to the supplement of paper PMC4022240:
# ± gives the standard deviation.
# T1: HaloTag-ATRX ADD domain (163-292)
# T1 chain: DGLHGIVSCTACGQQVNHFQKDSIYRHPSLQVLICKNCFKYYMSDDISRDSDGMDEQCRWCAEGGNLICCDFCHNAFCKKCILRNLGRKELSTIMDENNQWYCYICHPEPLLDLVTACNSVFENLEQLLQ
# Legend:
# Test in all cases: peptide microarray binding signal (635 nm), min-max normalized on array (fraction of array maximum); higher = stronger binding
# Conditions in all cases: peptide region: H3 1-13
# [1] = target: T1, HaloTag-ATRX ADD domain (163-292)
# Protocol: (§1)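 Histone 13-mer peptides were synthesized as cellulose conjugates with a C-terminal 20-atom PEG linker and printed in triplicate on nitrocellulose. The sequence given is the unmodified backbone; PTMs (Kme1/2/3, Kac, Sph/Tph, Rme/Rme2a/Rme2s, Rcit) are listed in the label and the 'peptide modifications' condition. Slides were probed at 4 °C for 1 h with biotin-labelled (HQ)5-HaloTag reader fusions (ATRX-ADD, ING2-PHD) then streptavidin-Alexa647, or with rabbit histone antibodies then anti-rabbit Alexa647. The mean 635 nm signal of the triplicate spots was scaled 0-1 between the lowest and highest values on each array.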
# [2] = target: HaloTag-ING2 PHD (mouse Ing2 200-280)
# Protocol: as §1
# [3] = target: anti-H3K4me3 antibody ab8580
# Protocol: as §1
# [4] = target: anti-H3K9me3 antibody ab8898
# Protocol: as §1
# [5] = peptide modifications: H3R2me2a H3K9ac, binder concentration: 1:2,000 dilution
# [6] = peptide modifications: H3R2me2a H3K9ac, binder concentration: 1:10,000 dilution
# [7] = peptide modifications: H3R2me1 H3T3ph, binder concentration: 1:2,000 dilution
# [8] = peptide modifications: H3R2me1 H3T3ph, binder concentration: 1:10,000 dilution
# [9] = peptide modifications: H3R2me2a H3K4me1, binder concentration: 1:2,000 dilution
# [10] = peptide modifications: H3R2me2a H3K4me1, binder concentration: 1:10,000 dilution
# [11] = peptide modifications: H3R2me1 H3K9me3, binder concentration: 1:2,000 dilution
# [12] = peptide modifications: H3R2me1 H3K9me3, binder concentration: 1:10,000 dilution
# [13] = peptide modifications: H3R2me2a H3K4ac, binder concentration: 1:2,000 dilution
# [14] = peptide modifications: H3R2me2a H3K4ac, binder concentration: 1:10,000 dilution
binder,measurement,setting,value
ARTKQTARKSTGG [H3 1-13 A Rme2a T K Q T A R Kac S T G G],peptide microarray binding signal,"[1]; peptide modifications: H3R2me2a H3K9ac, binder concentration: 50 nM",0.132 ± 0.1
same,peptide microarray binding signal,"[1]; peptide modifications: H3R2me2a H3K9ac, binder concentration: 500 nM",0.0324 ± 0.01
same,peptide microarray binding signal,"[2]; peptide modifications: H3R2me2a H3K9ac, binder concentration: 10 nM",0.0189 ± 0.0011
same,peptide microarray binding signal,"[2]; peptide modifications: H3R2me2a H3K9ac, binder concentration: 100 nM",0.0301 ± 0.0026
same,peptide microarray binding signal,[3]; [5],0.00698 ± 0.00018
same,peptide microarray binding signal,[3]; [6],0.00799 ± 0.0008
same,peptide microarray binding signal,[4]; [5],0.00634 ± 0.0012
same,peptide microarray binding signal,[4]; [6],0.0094 ± 0.0049
ARTKQTARKSTGG [H3 1-13 A Rme Tph K Q T A R K S T G G],peptide microarray binding signal,"[1]; peptide modifications: H3R2me1 H3T3ph, binder concentration: 50 nM",0.00649 ± 0.00021
same,peptide microarray binding signal,"[1]; peptide modifications: H3R2me1 H3T3ph, binder concentration: 500 nM",0.0224 ± 0.0029
same,peptide microarray binding signal,"[2]; peptide modifications: H3R2me1 H3T3ph, binder concentration: 10 nM",0.00382 ± 7e-05
same,peptide microarray binding signal,"[2]; peptide modifications: H3R2me1 H3T3ph, binder concentration: 100 nM",0.0254 ± 0.0015
same,peptide microarray binding signal,[3]; [7],0.00321 ± 0.0015
same,peptide microarray binding signal,[3]; [8],0.00183 ± 0.00011
same,peptide microarray binding signal,[4]; [7],0.00154 ± 0.00026
same,peptide microarray binding signal,[4]; [8],0.000692 ± 1.5e-05
ARTKQTARKSTGG [H3 1-13 A Rme2a T Kme Q T A R K S T G G],peptide microarray binding signal,"[1]; peptide modifications: H3R2me2a H3K4me1, binder concentration: 50 nM",0.0111 ± 0.00026
same,peptide microarray binding signal,"[1]; peptide modifications: H3R2me2a H3K4me1, binder concentration: 500 nM",0.0211 ± 0.001
same,peptide microarray binding signal,"[2]; peptide modifications: H3R2me2a H3K4me1, binder concentration: 10 nM",0.00585 ± 0.00028
same,peptide microarray binding signal,"[2]; peptide modifications: H3R2me2a H3K4me1, binder concentration: 100 nM",0.0274 ± 0.013
same,peptide microarray binding signal,[3]; [9],0.0329 ± 0.01
same,peptide microarray binding signal,[3]; [10],0.0417 ± 0.011
same,peptide microarray binding signal,[4]; [9],0.00468 ± 0.00097
same,peptide microarray binding signal,[4]; [10],0.00352 ± 0.00019
ARTKQTARKSTGG [H3 1-13 A Rme T K Q T A R Kme3 S T G G],peptide microarray binding signal,"[1]; peptide modifications: H3R2me1 H3K9me3, binder concentration: 50 nM",1 ± 0.14
same,peptide microarray binding signal,"[1]; peptide modifications: H3R2me1 H3K9me3, binder concentration: 500 nM",1 ± 0.23
same,peptide microarray binding signal,"[2]; peptide modifications: H3R2me1 H3K9me3, binder concentration: 10 nM",0.0582 ± 0.011
same,peptide microarray binding signal,"[2]; peptide modifications: H3R2me1 H3K9me3, binder concentration: 100 nM",0.106 ± 0.024
same,peptide microarray binding signal,[3]; [11],0.088 ± 0.024
same,peptide microarray binding signal,[3]; [12],0.0951 ± 0.017
same,peptide microarray binding signal,[4]; [11],0.544 ± 0.12
same,peptide microarray binding signal,[4]; [12],0.357 ± 0.091
ARTKQTARKSTGG [H3 1-13 A Rme2a T Kac Q T A R K S T G G],peptide microarray binding signal,"[1]; peptide modifications: H3R2me2a H3K4ac, binder concentration: 50 nM",0.0125 ± 0.00079
same,peptide microarray binding signal,"[1]; peptide modifications: H3R2me2a H3K4ac, binder concentration: 500 nM",0.0335 ± 0.0053
same,peptide microarray binding signal,"[2]; peptide modifications: H3R2me2a H3K4ac, binder concentration: 10 nM",0.0118 ± 0.0039
same,peptide microarray binding signal,"[2]; peptide modifications: H3R2me2a H3K4ac, binder concentration: 100 nM",0.0337 ± 0.0021
same,peptide microarray binding signal,[3]; [13],0.00455 ± 0.00093
same,peptide microarray binding signal,[3]; [14],0.00639 ± 0.00058
same,peptide microarray binding signal,[4]; [13],0.0124 ± 0.0014
same,peptide microarray binding signal,[4]; [14],0.0053 ± 0.00063
